# Reference: PubChem BioAssay AID504806 (National Center for Advancing Translational Sciences (NCATS), 2011)
# Calls of active or inactive are those of the source. Calls follow the shape of the dose curve; as a rule, active = well fitted activation curve with a large enough effect; inactive = flat fitted curve, though single readings scatter.
# Test: Followup screen of LOPAC molecules that induce DNA re-replication in SW480 adenocarcinoma cells
# Conditions: Hoechst nuclear DNA content imaging, 48 h; series mostly up to 46.1 µM
# Source text: NIH Molecular Libraries Probe Production Network [MLPCN] NIH Chemical Genomics Center [NCGC] MLPCN Grant: Fast Track K99 CA136555 Assay Provider: Melvin DePamphilis, NICHD, NIH Assay Overview Eukaryotic cells normally restrict genome duplication to once per cell division. When this process is aberrant, DNA re-replication occurs when cells reinitiate DNA replication before the first round of replication is complete. DNA re-replication induces the DNA damage response, arrests cell proliferation, and triggers apoptosis. The cell cycle components cyclin A, Cdt-1, Cdc6 and geminin are critical regulators of this process and their misregulation results in DNA re-replication in normal and cancer cells. To identify compounds that induce re-replication in normal cells, an image-based assay was used to measure DNA content of nuclei, as detected by the fluorescent DNA binding dye, Hoechst. Cell nuclei were imaged by a fluorescence scanning plate imager and compounds that induce DNA re-replication were identified by the increase of nuclei with elevated fluorescence intensity.
# Assay Protocol Summary For screening, 250 cells in 5 uL/well were dispensed into black clear 1536-well plates (Aurora) using a solenoid-based dispenser. Following transfer of 23 nL compound or DMSO vehicle by a pin tool, the plates were incubated 48 hr at 37 C and 5% CO2. After addition of 1 uL/well Hoescht stain, the plates were incubated 40 min at 37 C, 5% CO2 and total intensity of fluorescent objects (nuclei) were enumerated by an Acumen Explorer Ex3 (TTP LabTech) fluorescence scanning plate imager (405 nm excitation, 500-530 nm emission). Keywords: NIH Roadmap, MLPCN, MLI, MLSMR, qHTS, NCGC, DNA replication, cancer
row,Compound,Potency
1,CCCCCCN(CCCCCC)C(=O)Cc1c(-c2ccc(F)cc2)[nH]c2ccccc12,26800 nM (active)
2,CCN(CC)C(=S)SSC(=S)N(CC)CC.[Cl-].[Cl-].[Cu+2],37.8 nM (active)
3,CS(C)=O.[Cl-].[Cl-].[Cu+2],inactive
4,CC(=O)[O-].CCN(CC)C(=S)SSC(=S)N(CC)CC.[Cu+],37.8 nM (active)
5,CC(=O)[O-].CS(C)=O.[Cu+],inactive
6,CCN(CC)C(=S)SSC(=S)N(CC)CC,30 nM (active)
